Assay outcomes (PubChem)
The full list was thinned out, with hits kept by preference.
IL1B secr inh – blocks inflammasome-driven IL-1 beta release | THP-1 LPS/ATP IL-1B secretion, AlphaLISA, 16 h; active compounds read low | activity change, % at 57.5 µM | 360,000 tested, 4.7% active; in the data active = activity change below about -50%; inconclusive = mostly about -30% to -49%
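THP-1 cells pretreated 1 hr with compounds (up to 57.5 uM final), then stimulated with LPS (250 ng/mL final) plus ATP (1.25 mM final); secreted IL-1B measured by AlphaLISA after 16 hr, decreased signal indicating inhibition.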
DT40 TDP1 CPT – growth inhibition of DT40 Tdp1-/-;hTDP1 cells with camptothecin (screen for TDP1 inhibitors); chicken DT40 Tdp1-/-;hTDP1 cells + 20 nM CPT, ATP luminescence, 48 h; Potency, µM (highest dose often 46.2 µM), without a hit: top-dose activity change, negative = growth inhibition, most hits filed as inhibitors; 420,000 tested, 12% active; AID 686979; also: potency is read from the fitted curve at half-maximal effect; nearly all actives have a fitted effect of over 55% in size
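Chicken DT40 Tdp1-/- cells stably complemented with human TDP1 were seeded at 400 cells/well in medium containing 20 nM camptothecin, exposed to pin-transferred compounds, and grown at 37 °C for at least 48 hr. Viability was read as ATP luminescence.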
DT40 TDP1 no CPT – qHTS for Inhibitors of human tyrosyl-DNA phosphodiesterase 1 (TDP1): qHTS in cells in absence of CPT. Potency, µM (titrated, usually from 46.2 µM), for inactives: top-dose activity change, negative = growth inhibition, usual class: inhibitors. DT40 Tdp1-/- hTDP1 cells, no CPT, ATP luminescence, 48 h. AID 686978, 2013. 420,000 tested, 15% active; also: potency is read from the fitted curve at half-maximal effect; nearly all actives have a fitted effect of over 55% in size
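Cells were dispensed at 400 per well, compounds added by pin tool, plates incubated ≥48 hr at 37 °C, then CellTiter-Glo added for 30 min at room temperature before luminescence reading. Line: DT40 Tdp1-/- complemented with hTDP1; camptothecin omitted.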
HT1080NT lethal – kills 2HG-producing HT-1080-NT fibrosarcoma cells | HT-1080-NT fibrosarcoma viability, CellTiter-Glo ATP luminescence, 48 h | Potency, µM (top dose mostly 46.1 µM), for the others: at the top dose activity, negative = less viability, usual class: cytotoxic | 360,000 tested, 1.6% active | AID 686970;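 also: NT is the 2HG producing partner of a matched IDH1 knockdown line; potency is read from the fitted curve at half-maximal effect; 0% = DMSO-treated cells and -100% = media-only wells without cells; nearly all actives have a fitted effect of over 55% in size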
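Compounds were tested in concentration-response format on HT-1080-NT cells for 48 hours at 37 degrees C. Cell viability came from CellTiter-Glo luminescence; curves were classified by r2, response magnitude and activity.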
HT1080 IDH1KD tx – toxicity to HT-1080 IDH1 knockdown cells (counter line) | HT-1080 IDH1 knockdown viability, ATP luminescence, 48 h | Potency, µM (top dose mostly 46.1 µM), without a hit: at the top dose activity, negative = toxicity, most hits filed as cytotoxic | 360,000 tested, 2% active | AID 686971;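 also: potency is read from the fitted curve at half-maximal effect; 0% = DMSO wells and -100% = cell-free medium wells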
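Viability of IDH1-knockdown HT-1080 fibrosarcoma cells was assessed by CellTiter-Glo after 48 h at 37 °C with titrated compound; concentration-effect curves were classified by fit quality and response size.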
12-LOX inh – ALOX12 (human) lipoxygenase inhibition; Potency, µM (highest dose often 108 µM), for inactives: at the highest dose activity change, negative = inhibition, actives largely listed as inhibitors; AID 1671190; 580,000 tested, 1.1% active; P18054; purified 12hLO, xylenol orange hydroperoxide absorbance; also: potency is read from the fitted curve at half-maximal effect
Target sequence (P18054 whole entry, looked up): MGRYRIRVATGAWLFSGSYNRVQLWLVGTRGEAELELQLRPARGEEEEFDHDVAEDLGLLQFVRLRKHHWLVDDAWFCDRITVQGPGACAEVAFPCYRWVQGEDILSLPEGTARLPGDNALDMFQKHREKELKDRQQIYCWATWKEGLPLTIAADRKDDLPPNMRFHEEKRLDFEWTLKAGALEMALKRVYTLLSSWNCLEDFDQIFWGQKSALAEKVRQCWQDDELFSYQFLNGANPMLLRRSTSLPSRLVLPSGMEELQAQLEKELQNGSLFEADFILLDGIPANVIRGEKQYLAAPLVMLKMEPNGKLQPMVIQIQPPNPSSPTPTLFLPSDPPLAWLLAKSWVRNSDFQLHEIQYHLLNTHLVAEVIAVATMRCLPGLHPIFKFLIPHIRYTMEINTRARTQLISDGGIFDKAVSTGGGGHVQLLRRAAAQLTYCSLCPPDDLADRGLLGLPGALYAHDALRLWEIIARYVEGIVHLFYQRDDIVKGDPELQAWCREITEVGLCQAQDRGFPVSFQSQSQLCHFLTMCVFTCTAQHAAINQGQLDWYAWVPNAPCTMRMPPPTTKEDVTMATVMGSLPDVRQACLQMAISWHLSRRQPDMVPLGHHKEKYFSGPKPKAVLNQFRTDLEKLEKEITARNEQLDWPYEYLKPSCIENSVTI
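Hydroperoxide product was detected by ferrous iron/xylenol orange as the 573 to 405 nm absorbance ratio. Arachidonic acid at 40 uM (final) was turned over for 30 min at room temperature by 150 nM human 12hLO, pH 7.0 Hepes buffer, after 15 min compound preincubation.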
* = called active by the depositor; i = inactive; ? = inconclusive; / = not tested or not shown; [ ] = another dose, or the depositor's remark. Unless noted, calls follow the shape of the dose curve; as a rule, active = well fitted curve in the direction sought with a large enough effect; inconclusive = small, poorly fitted or top-dose-only effect, or another doubt; inactive = no such curve, though single readings can be large; an effect the other way counts as inactive or inconclusive. Unless noted, % is scaled to controls: 0 for no effect and ±100 for the full control effect.

SMILES	IL1B secr inh	DT40 TDP1 CPT	DT40 TDP1 no CPT	HT1080NT lethal	HT1080 IDH1KD tx	12-LOX inh
CCN(CC)C(=O)c1cccc(NC(=O)C2CCN(C(=O)c3cccs3)CC2)c1	-7	-18%	?	11%	1%	-17%
CCC(C)NC(=O)N1CCC2(CC1)Nc1ccccc1-n1cccc12 (stereo not given)	/	/	/	/	/	-10%
COc1cc2c(cc1OC)C(C)N(C(=O)c1cc3c(s1)-c1c(C)cccc1OC3)CC2 (stereo not given)	-1	?	16µM*	-16%	?	436%
Cc1ccc(NC(=O)c2c(C)oc3ccc(O)c(CN4CCCCC4)c23)cc1	/	?	?	/	/	-71%
O=C(Nc1nc2cc3c(cc2s1)OCO3)C1CC1	3	4.1µM*	3.7µM*	-2%	4%	-6%
C1CCC(CNCCN2CCNCC2)CC1	/	/	/	/	/	-3%
COc1ccc(CN(Cc2cccn2C)C(=O)c2cc3cc(OC)ccc3[nH]2)cc1	-81*	?	?	-12%	-10%	-23%
O=C(CN1CCN(c2ccccc2)CC1)Nc1ccc2c(c1)OCCO2	0	-5%	4%	14%	1%	-9%
CCOC(=O)c1c(C)sc2c1N(C(C)=O)c1cc(Cl)ccc1S2	-15	?	16µM*	-20%	-28%	-18%
CCOC(=O)c1c(NC(=O)/C=C/c2ccc(OCC)cc2)sc2c1CCCC2	/	/	/	/	/	-25%
Cc1ccc(-c2cc(C(=O)N/N=C\c3cnn(C)c3C)c3ccccc3n2)cc1C	-10	12µM*	10µM*	-22%	-25%	-20%
Cc1cccc(N2CC(c3nc4ccc(C)cc4[nH]3)CC2=O)c1 (stereo not given)	/	-6%	?	/	/	-9%
CO/N=C/C=C1/N(C)c2ccccc2C1(C)C	-19	?	-6%	0%	9%	-13%
O=C(NCc1ccc(S(=O)(=O)N2CCOCC2)cc1)c1cc(Br)ccc1O	/	/	/	/	/	-3%
CC(C)(C)Cn1nc(-c2ccc(Cl)cc2)c2c(N)ncnc21	/	8.4µM*	?	/	/	198%
c1cncc(-c2ccnc3nc(C4CCC4)nn23)c1	/	/	/	/	/	21%
CNC(=O)/C=C1\NC(C)(C)Cc2ccccc21	7	-2%	-16%	?	?	-12%
COc1ccc(CC(=O)Nc2nc(C(C)(C)C)cs2)cc1	-108*	-19%	-29%	-10%	-17%	-12%
COc1ccc(CNc2ncc(-c3ccc(F)cc3)n2C)cc1OC	-12	?	23µM*	-10%	-9%	?
O=C(O)c1ccc(/C=N/NC(=S)NC2CCCCC2)cc1	73	4%	3%	-15%	-12%	?
O=C(N/N=C/C=C/c1ccccc1)c1ccccn1	-28	3%	0%	24%	?	216%
COc1cccc(OC)c1C(=O)Oc1ccc2c(c1)O/C(=C\c1ccncc1)C2=O	-101*	18µM*	12µM*	18µM*	?	-14%
CC1CC(C)CN(S(=O)(=O)c2ccc(NC(=O)c3ccc(=O)[nH]c3)cc2)C1 (stereo not given)	10	3.3µM*	2.9µM*	5.8µM*	5.2µM*	9%
CC(CCc1ccccc1)NC(=O)c1ccc(NC(=O)c2ccccc2)cc1 (stereo not given)	4	15µM*	10µM*	16µM*	12%	-17%
CC(C)(C)C(N)CN (stereo not given)	/	/	/	/	/	44%
SMILES	IL1B secr inh	DT40 TDP1 CPT	DT40 TDP1 no CPT	HT1080NT lethal	HT1080 IDH1KD tx	12-LOX inh
Cc1cc(C(=O)N2CCCC(C(=O)c3ccc(Cl)cc3C)C2)no1 (stereo not given)	i	18µM*	23µM*	-9%	-3%	393%
COCC(=O)N1CC[C@H]2COC(=O)N2c2cc(C)ccc2C1	/	/	/	/	/	3%[176 µM]
COc1ccccc1CNC(=O)COC(=O)C1CCN(S(=O)(=O)c2ccccc2)CC1	20	1%	-7%	0%	9%	-21%
Cc1cc(C)c(Cn2c3ccccc3c3cnn(CC(=O)NCc4cccs4)c(=O)c32)c(C)c1	/	15µM*	21µM*	/	/	?
O=C(/C=C/c1ccsc1)c1ccc(O)cc1	/	/	/	/	/	50µM*
Cc1cccc(C(=O)N/N=C/c2ccc(OCC(=O)N3CCCCC3)cc2)c1	10	?	2%	1%	-2%	10%
Nc1nc(Cl)nc2c1ncn2C1CC(O)C(CO)O1 (stereo not given)	50	0.18µM*	?	?	?	1%
CC(C)(C)NC(=O)c1ccc(Sc2ccccc2)c([N+](=O)[O-])c1	5	?	8.2µM*	-19%	-9%	3%
C=CCn1c(O)c(N=Nc2ccccc2)c2ccccc21	9	?	?	-5%	11%	?
O=C1C(=Cc2ccc(Cl)cc2)Cc2ccccc21	17	-4%	-11%	20%	23%	-9%
COC(=O)[C@@]1(Cc2ccc(F)cc2)[C@H]2c3cc(C(=O)N4CCCC4)n(Cc4ccc(C(F)(F)F)nc4)c3C[C@H]2CN1C(=O)c1ccccc1	?	?	?	-12%	-10%	10%
CN1C[C@@H]2[C@@H]3C(=O)N(C)C(=O)[C@@H]3[C@](C)(C1=O)N2C(=O)c1ccc(C(C)(C)C)cc1	0	-11%	-15%	5%	14%	-4%
O=C(Nc1ccc(Br)cc1)c1cc2ccc(O)cc2oc1=O	/	/	/	/	/	0%
FC(F)(F)Oc1ccc(Nc2nc(N3CCOCC3)nc(N3CCOCC3)n2)cc1	-5	18µM*	16µM*	28%	8%	-9%
CC(C)C[C@H](NC(=O)c1[nH]cnc1C(=O)N[C@@H](C)c1ccccc1)C(=O)OCc1ccccc1	24	29µM*	26µM*	?	?	/
Cc1cc(Br)cn2c(Cc3ccccc3)c(-c3ccco3)nc12	-19	?	?	?	?	?
CC(c1ccon1)N(C)Cc1cn(-c2ccccc2)nn1 (stereo not given)	/	/	/	/	/	22%
